Data published in PubChem BioAssay (NCI).
Compounds without any hit were thinned out: in the full panel of roughly 83,000, 20% have a hit.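 Cells were grown in 96-well plates and exposed to the test compound at a single concentration for 48 hours; results are reported as percent growth, with values below 10 considered active.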 Unmarked numbers belong to inactive results. The source made the active and inactive calls.

The compounds below were run on IGROV1 ovarian (assay: NCI-60 one-dose screen, 48 h (100 = growth as untreated, 0 = no growth, -100 = all killed)). Settings: 10 µM unless noted.
Experimental: Growth inhibition of the IGROV1 human tumor cell line is measured as a screen for anti-cancer activity. Cells are grown in 96 well plates and exposed to the test compound for 48 hours. Compounds are tested at a single concentration, which is 10^-5 M for most compounds. The reported endpoint is percent growth (GI% or GIPRCNT), where numbers from 0 - 100% represent growth inhibition, and numbers from -100% - 0 represent cell death. For example, a value of 40 represents 60% growth inhibition. A value of 0 means no net growth occurred over the course of the experiment. A value of -40 indicates 40% of cells at the beginning of the experiment died by the end of the experiment. A value of -100 means all cells are dead at the end of the experiment.
NCI-60 Human Tumor Cell Lines Screen was performed using the standard one-dose NCI protocol, which is described in more detail at https://dtp.cancer.gov/discovery_development/nci-60/default.htm.
Compounds with GIPRCNT values below 10 were considered active. Activity score was based on GIPRCNT using the following formula: […]
Score is 0 for GIPRCNT values of 100 or above, 50 for GIPRCNT values of 0, and 100 for GIPRCNT values of -100.

SMILES	growth
CCOC(=O)c1cc(C(=O)c2ccc(OC)cc2)n2ccc(/C=C/c3cc[n+](CC(=O)c4ccc(OC)cc4)cc3)cc12	63.1%
CCCCNC(=O)Oc1ccc(/C(=C(\C)c2ccccc2)c2ccc(OCCN3CCCCC3)cc2)cc1	76.9%
Oc1c(Cl)cc(Cl)c(Cl)c1CNCCNCc1c(O)c(Cl)cc(Cl)c1Cl	16.4%
COc1ccc(-c2cnc3c(-c4cccc5cnccc45)cnn3c2)cc1	83.5%
Cc1ccc(NC(=O)c2cc(-c3nc4ccccc4s3)c(=O)n(NS(=O)(=O)c3ccc(Cl)cc3)c2N)cc1	99.7%
O=C(Cc1ccccc1)NNc1nc(Cl)nc(N2CCN(C(c3ccccc3)c3ccccc3)CC2)n1	64.5%
CC(C)N1C(=O)S/C(=C2/SC(=O)N(C(C)C)C2=O)C1=O	98.9%
CCOC(=O)C1=C(CCl)NC(=O)NC1c1ccc2c(c1)OCO2 (stereo not given)	37.2%
C=C1C(=O)O[C@H]2[C@H]1CC/C(COC(=O)NCCc1c[nH]c3ccc(OC)cc13)=C\CC[C@@]1(C)O[C@@H]21	-5.2% (active)
COC(=O)C1=C(C(=O)ON)C2C=CC1(C(Cc1ccccc1)Nc1ccccc1)O2 (stereo not given)	75.9%
COc1ccc(/C=C2\Oc3cc(OCCCCCN4CCCCC4)ccc3C2=O)cc1OC	94.3%
O=C(Nc1cccc(C2=NCCN2)c1)c1ccc(-c2ccc(C(=O)Nc3cccc(C4=NCCN4)c3)cc2)cc1	88.7%
CCCOc1ccc(/C=N/Nc2cc(C)nc3ccc(Br)cc23)cc1	90.4%
O=C(O)c1ccc(-c2nn(-c3ccc(C(F)(F)F)cc3)cc2CNc2ccc(Oc3ccccc3)cc2)cc1	89%
COc1cc2nc(-c3ccc(C(F)(F)F)cc3)cc(OCCN3CCCCC3)c2cc1OC	46.5%
COc1ccc(C(=O)C2C(C#N)C(C#N)C3c4ccccc4C=CN23)cc1 (stereo not given)	81%
COc1cc2c(cc1OC)C(=O)/C(=C/c1cc(C)c(O)c(C)c1)S2	35.6%
COC(=O)C(CC=O)C(=O)C(=O)Nc1cccc(C(F)(F)F)c1 (stereo not given)	102%
COc1ccc(/C=C/c2nc(Nc3ccc(S(=O)(=O)NC(C)=O)cc3)c3ccccc3n2)cc1	91.6%
CC(=O)Oc1ccc(/C=N/NC(N)=S)nc1	92.3%

SMILES	growth
O=S(=O)(NCCCNc1nccc(-c2c(-c3cccc(F)c3)nc3sccn23)n1)c1cccc(F)c1	18.9%
COc1cc2nc(-c3ccc(Cl)cc3)cc(OCCCN3CCCC3)c2cc1OC	34.5%
Cc1cc2nc3c4cccc(O)c4n(CCN(C)C)c3nc2cc1C	19.1%
NC(=O)Nc1ccc(-n2cnc3cc(-c4ccc(O)cc4)ccc32)cc1	108%
Nc1c(C(=O)Nc2cccc3cnccc23)sc2nc3c(cc12)CN(Cc1ccccc1)CC3	99.9%
COc1ccc(/C=C/c2nc(Nc3ccc(Cl)cc3)c3ccccc3n2)cc1	75.9%
O=S(=O)(NCCCNc1nccc(-c2c(-c3cccc(F)c3)nc3sccn23)n1)c1cccc2ccccc12	22.3%
NC1[C@H](c2c[nH]c3ccccc23)c2c([nH]c3ccccc23)[C@H]1c1c[nH]c2ccccc12 (stereo not given in full)	63.9%
O=C1/C=C/[C@@H](O)[C@@H]2C[C@@H](O)C[C@H]2/C=C/CCC[C@H](CCc2cccc3ccccc23)O1	5.72% (active)
CC/C(=C\c1ccc(OC)cc1)C(=O)c1ccc(OC)cc1	67.2%
CN1CCN(c2ccc(NC3=C(Cl)C(=O)c4ncccc4C3=O)cc2C(F)(F)F)CC1	-37.6% (active)
O=C(Nc1ccccc1C(=O)N/N=C(\c1ccccc1)c1ccccn1)c1ccc(F)cc1	22.8%
CCc1ccc(-c2cn3ccnc3c(-c3ccc4ncn(Cc5ccccc5)c4c3)n2)cc1	75%
Cn1c(N2NC(=O)C(N=Nc3ccc(S(N)(=O)=O)cc3)C2=O)nc(-c2ccco2)c(C#N)c1=O (stereo not given)	30.7%
Cc1nc2sccn2c1-c1cn2ccsc2n1	14.3%
Nc1c(C(=O)Nc2cccc3cnccc23)sc2nc3c(cc12)C(=O)CCC3	87.9%
Nc1nc(Nc2ccccc2SSc2ccccc2Nc2nc(N)nc(-c3ccc(C(F)(F)F)cc3)n2)nc(-c2ccc(C(F)(F)F)cc2)n1	69.7%
Cc1cc2nc3c4cc([N+](=O)[O-])ccc4n(CCN(C)C)c3nc2cc1C	-33.6% (active)
COc1cc(C2C3=C(COC3=O)N(CCO)c3cc4c(cc32)CCC4)cc(OC)c1OC (stereo not given)	8.46% (active)
O=C(NCCNc1nccc(-c2c(-c3cccc(F)c3)nc3sccn23)n1)c1ccc(Cl)cc1	22.5%
